# HT1080-NT tox: kills 2HG-producing HT-1080-NT fibrosarcoma cells | AID 686970 | hit rate 1.6% among 360,000 | HT-1080-NT fibrosarcoma viability, CellTiter-Glo ATP luminescence, 48 h | Potency, µM (top dose mostly 46.1 µM), for inactives: at the highest dose activity, negative = less viability, actives largely listed as cytotoxic;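 also: NT is the 2HG producing partner of a matched IDH1 knockdown line; potency is read from the fitted curve at half-maximal effect; 0% = DMSO-treated cells and -100% = media-only wells without cells; nearly all actives have a fitted effect of over 55% in size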
#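 Luminescent CellTiter-Glo readout after 48 hours of compound exposure at 37 degrees C defined viability of HT-1080-NT cells. Activity was normalized to DMSO wells and cell-free media wells; concentration-response curves were fitted and assigned curve classes.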
# HT1080 IDH1KD tx: toxicity to HT-1080 IDH1 knockdown cells (counter line) | Potency, µM (highest dose often 46.1 µM), for inactives: at the highest dose activity, negative = toxicity, hits mostly cytotoxic | hit rate 2% among 360,000 | HT-1080 IDH1 knockdown viability, ATP luminescence, 48 h;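 also: potency is read from the fitted curve at half-maximal effect; 0% = DMSO wells and -100% = cell-free medium wells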
#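 Cytotoxicity counter-line: IDH1KD HT-1080, 48 h, CellTiter-Glo. Curves classed by r2, magnitude and activity.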
# DT40 TDP1 CPT: growth inhibition of DT40 Tdp1-/-;hTDP1 cells with camptothecin (screen for TDP1 inhibitors) | hit rate 12% among 420,000 | Potency, µM (titrated, usually from 46.2 µM), without a hit: top-dose activity change, negative = growth inhibition, usual class: inhibitors | chicken DT40 Tdp1-/-;hTDP1 cells + 20 nM CPT, ATP luminescence, 48 h; also: potency is read from the fitted curve at half-maximal effect; nearly all actives have a fitted effect of over 55% in size
#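 Cell growth measured by CellTiter-Glo luminescence after a minimum 48 h, 37 C compound exposure with 20 nM CPT in Tdp1-knockout DT40 cells stably expressing hTDP1, seeded 400/well; qHTS titration format.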
# DT40 TDP1 no CPT: qHTS for Inhibitors of human tyrosyl-DNA phosphodiesterase 1 (TDP1): qHTS in cells in absence of CPT; DT40 Tdp1-/- hTDP1 cells, no CPT, ATP luminescence, 48 h; Potency, µM (highest dose often 46.2 µM), for the others: at the top dose activity change, negative = growth inhibition, hits mostly inhibitors; hit rate 15% among 420,000; AID 686978, 2013; also: potency is read from the fitted curve at half-maximal effect; nearly all actives have a fitted effect of over 55% in size
#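 Stably hTDP1-transfected Tdp1-null chicken DT40 cells were treated with library compounds minus camptothecin and grown for at least 48 hr at 37 °C, after which cellular ATP was quantified by luminescence.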
# ALOX12 inh: inhibitors of human 12S-lipoxygenase ALOX12 | hit rate 1.1% among 580,000 | AID 1671190 | purified 12hLO, xylenol orange hydroperoxide absorbance | P18054 | Potency, µM (top dose mostly 108 µM), without a hit: top-dose activity change, negative = inhibition, hits mostly inhibitors; also: potency is read from the fitted curve at half-maximal effect
# Target sequence (P18054 whole entry, looked up): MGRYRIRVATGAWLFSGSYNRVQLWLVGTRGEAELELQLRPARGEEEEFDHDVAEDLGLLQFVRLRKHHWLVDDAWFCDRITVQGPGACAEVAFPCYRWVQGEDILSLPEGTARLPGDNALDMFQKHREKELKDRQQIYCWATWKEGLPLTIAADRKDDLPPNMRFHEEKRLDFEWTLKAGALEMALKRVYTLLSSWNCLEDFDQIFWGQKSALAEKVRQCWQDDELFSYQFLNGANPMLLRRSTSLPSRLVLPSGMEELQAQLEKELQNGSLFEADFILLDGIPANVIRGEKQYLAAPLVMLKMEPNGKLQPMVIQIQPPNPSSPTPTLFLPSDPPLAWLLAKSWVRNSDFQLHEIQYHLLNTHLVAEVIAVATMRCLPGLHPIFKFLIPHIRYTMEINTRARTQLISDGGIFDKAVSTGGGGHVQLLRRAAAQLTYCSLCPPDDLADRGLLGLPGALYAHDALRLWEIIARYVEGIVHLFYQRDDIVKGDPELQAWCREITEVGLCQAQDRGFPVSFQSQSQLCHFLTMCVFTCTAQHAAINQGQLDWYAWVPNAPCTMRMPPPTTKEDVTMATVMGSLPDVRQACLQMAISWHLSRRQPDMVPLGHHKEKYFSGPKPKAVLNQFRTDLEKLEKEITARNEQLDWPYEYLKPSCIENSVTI
#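 Purified human 12hLO (150 nM final) in 25 mM Hepes, 0.01% Triton X-100, pH 7.0 was preincubated 15 min at room temperature with compound. Then 40 uM arachidonic acid was added, 30 min. Hydroperoxide was read by Fe-XO absorbance ratio 573/405 nm.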
# IL-1B inflam inh: inflammasome signaling inhibition, IL-1 beta readout; THP-1 LPS/ATP IL-1B secretion, AlphaLISA, 16 h; active compounds read low; AID 743279; activity change, % at 57.5 µM; hit rate 4.7% among 360,000; in the data active = activity change below about -50%; inconclusive = mostly about -30% to -49%
#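 THP-1 cells pretreated 1 hr with compounds (up to 57.5 uM final), then stimulated with LPS (250 ng/mL final) plus ATP (1.25 mM final); secreted IL-1B measured by AlphaLISA after 16 hr, decreased signal indicating inhibition.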
# The depositor's hits bear a star; ? = inconclusive; . = no result shown; [ ] = dose if it differs, or a comment. The entries come from a sample that favours hits as a whole. Unless noted, calls follow the shape of the dose curve; as a rule, active = well fitted curve in the direction sought with a large enough effect; inconclusive = small, poorly fitted or top-dose-only effect, or another doubt; inactive = no such curve, though single readings can be large; an effect the other way counts as inactive or inconclusive. Unless noted, % is scaled to controls: 0 for no effect and ±100 for the full control effect.
SMILES,HT1080-NT tox,HT1080 IDH1KD tx,DT40 TDP1 CPT,DT40 TDP1 no CPT,ALOX12 inh,IL-1B inflam inh
COc1cccc(CNC(=O)C2CCCN(S(=O)(=O)c3ccc4c(c3)C(C)(C)C(=O)N4C)C2)c1 (stereo not drawn),5%,-1%,15µM*,?,2%[57.4 µM],-3
COC(=O)c1ccn(Cc2ccc(Cl)c(Cl)c2)n1,.,.,.,.,5%,.
COc1cccc(Cc2nc3ccccc3nc2SCC(=O)Nc2cccc(OC)c2)c1,.,.,.,.,-8%,.
Cc1ccc(/C([O-])=C(/C(=S)NCc2ccc3c(c2)OCO3)[n+]2ccc(N(C)C)cc2)c(C)c1,-4%,-4%,?,?,-17%,-68*
COC(=O)c1c(C)nn(-c2ccc(OC(F)(F)F)cc2)c1-c1snnc1C,-6%,-3%,?,16µM*,-4%,-3
COc1cc(CNc2ccc(CNc3ncn[nH]3)cc2)ccc1OCC(=O)NC(C)(C)C,-5%,-6%,?,16µM*,12%,-3
Cc1oc(-c2ccc(Cl)cc2)nc1CN1CCC(C(=O)NCC2CCCO2)CC1 (stereo not drawn),-10%,-8%,-9%,-1%,-9%,?
CC1Cc2cc(S(=O)(=O)CCC(=O)NCc3ccco3)ccc2N1C(=O)C1CC1 (stereo not drawn),?,?,6.5µM*,2.9µM*,3%,0
CCCCCCn1c(SCC(=O)Nc2cc(C)on2)nc2ccccc2c1=O,4%,?,?,10µM*,0%,16
COc1ccc(Cn2c(C(=O)O)c(CNCc3cccs3)c3ccc(C)cc32)cc1,.,.,?,18µM*,?,.
COc1ccc2cc(C(=O)NCc3ccco3)c(=Nc3ccc(C(=O)O)cc3)oc2c1,-10%,-15%,?,?,0%,-4
Cc1c(NC(=O)c2ccc(C(C)(C)C)cc2)cccc1[N+](=O)[O-],0%,-24%,16µM*,21µM*,-7%,-52*
CCCCN(C)CCNC(=O)Cn1ncc2c3ccccc3n(CCC)c2c1=O,.,.,23µM*,?,-22%,.
Nc1[nH]n(-c2ccccc2)c(=O)c1N=Nc1ccccc1,-18%,-9%,?,-28%,-6%,-30
CC1=NN(C(=O)Cc2ccccc2)C(O)(c2cccnc2)C1 (stereo not drawn),?,?,4.6µM*,5.2µM*,4%,22
COc1cccc(C(=O)N2CCC3(CC2)NC(=O)N(c2cccc(F)c2)N3)c1OC,.,.,.,.,3.2µM*,.
COc1ccccc1C(=O)NCC(c1ccco1)N1CCc2ccccc21 (stereo not drawn),-1%,-5%,15µM*,23µM*,?,1
O=C(O)CC/C(=C/c1ccc(OC(F)F)cc1)c1nc2ccccc2s1,.,.,.,.,3%,.
Cn1cnc([N+](=O)[O-])c1S(=O)(=O)Oc1cccc2ccccc12,1.2µM*,2.6µM*,1.3µM*,1µM*,-27%,-102*
CC(=O)N1N=C(c2cccc(NS(C)(=O)=O)c2)CC1c1cccs1 (stereo not drawn),4%,4%,-6%,-2%,-7%,52
COc1cc(OC)c(C(=O)Nc2cc(C(C)(C)C)on2)cc1OC,.,.,.,.,-8%,.
Cc1ccc(NS(=O)(=O)c2cc([N+](=O)[O-])ccc2NNC(=S)Nc2cc(C)ccc2C)c(C)c1,?,?,?,21µM*,25µM*,-67*
COc1ccccc1NC(=O)C1CCCN(c2ncnc3onc(-c4ccc(F)cc4)c23)C1 (stereo not drawn),.,.,?,16µM*,2%,.
CC1CCCN(C(=O)COc2ccc(-c3ccccc3)cc2)C1 (stereo not drawn),-16%,-10%,?,15µM*,0%,?
O=C(c1ccc(Cn2cncn2)cc1)N1CCN(c2cccc(Cl)c2)CC1,.,.,.,.,0%,.
SMILES,HT1080-NT tox,HT1080 IDH1KD tx,DT40 TDP1 CPT,DT40 TDP1 no CPT,ALOX12 inh,IL-1B inflam inh
Cc1nc(SCc2ccc(OCCC(C)C)cc2)n[nH]1,-3%,-5%,15µM*,?,3%,23
COc1ccc(-c2nn3c(COc4ccccc4)nnc3s2)cc1OC,-5%,-15%,2%,-10%,0%,-5
OCC1(Cc2ccccc2)CCN(Cc2cnc(-c3cccc4ccccc34)nc2)CC1,-7%,-5%,?,?,-20%,-57*
CC(O)CNc1nc2c(c(=O)n(Cc3ccccc3)c(=O)n2C)n1Cc1ccccc1 (stereo not drawn),.,.,.,.,20%,.
CC(O)/C=C/c1cccc[n+]1C (stereo not drawn),6%,?,-14%,2%,18µM*,26
O=C(Nc1ccc2c(c1)OCCO2)c1cc2sccc2n1Cc1ccc(F)cc1,-18%,-15%,?,?,0%[57.4 µM],.
COC(=O)c1cnc(N2CCN(c3ccccc3F)CC2)c2ccccc12,.,.,?,16µM*,-13%,.
O=C(NCCN1CCOCC1)c1ccccc1N1C(=O)[C@@H]2Cc3c([nH]c4ccccc34)C(c3ccccc3)N2C1=O (stereo partly drawn),2%,-13%,?,?,-8%,-6
c1ccc(-c2csc3ncnc(NCCN4CCOCC4)c23)cc1,?,?,12µM*,9.2µM*,0%,-11
CCCCCn1c(Sc2ncccn2)nc2c1c(=O)[nH]c(=O)n2C,-16%,-9%,-4%,?,0%,14
CN1C(=O)CS(=O)(=O)C12CCN(C(=O)c1ccc(F)c(F)c1)CC2,.,.,.,.,46%,.
Cc1nc(-c2ccccc2)sc1C(=O)NS(=O)(=O)c1ccc(CN2CCN(c3ccccc3)CC2)cc1,3%,1%,3%,0%,32µM*,2
O=C(O)CCCC(=O)N1CCN(C(=O)c2ccco2)CC1,.,.,.,.,12%,.
CCc1cccc(NC(=O)N2CCCC(c3noc(COc4ccccc4F)n3)C2)c1 (stereo not drawn),.,.,.,.,23%,.
COc1ccc(-c2noc(CSc3nnc(Cc4ccccc4)n3-c3cccc(C)c3)n2)cc1OC,?,?,16µM*,21µM*,11%,-64*
CCOC(=O)c1c(-c2ccccc2Cl)cn2ccccc12,-5%,-2%,?,?,0%,13
COc1ccc(-n2c(=O)c(CCC(=O)N(C)Cc3ccccc3C)nc3ccccc32)cc1,-2%,2%,?,?,?,0
CCCCCn1c(=O)[nH]c2cc(C(=O)NCCN3CCC(C)CC3)ccc2c1=O,3%,10%,-4%,?,.,-4
CN1C(=C2C(=O)OC(C)(C)OC2=O)Sc2ccccc21,3%,0%,?,18µM*,-19%,-1
